# Rows were chosen to be rich in hits. Some 3.5% of all compounds tested hit in one or more screens of this group.
# Bead autofluor = compound fluorescence in toxin protease inhibitor counterscreen; compound autofluorescence counterscreen, microsphere flow cytometry; active compounds read high; fluorescence intensity (test concentration not listed); 360,000 compounds, 3.1% hits; in the data active = fluorescence intensity above about 16000; inconclusive = no clear call, values can overlap the other calls
# BoNT-F LC inh = blocks Botulinum neurotoxin F light chain protease; Multiplex microsphere protease cleavage assay, flow cytometry; AID 588497; inhibition, % at 10 µM; 360,000 compounds, 0.22% hits; in the data active = inhibition above about 35%, passing the limit was not always enough; inconclusive = no clear call, values can overlap the other calls; note: plate controls were buffer without enzyme for full effect and enzyme alone for no effect
# Anthrax LF prot = anthrax lethal factor protease inhibition; 360,000 compounds, 0.12% hits; AID 588501; inhibition, % at 10 µM; P15917; multiplex microsphere protease cleavage assay, LF; note: plate controls were buffer without enzyme for full effect and enzyme alone for no effect
# BoNT-A LC inh2 = inhibitors of Botulinum neurotoxin A light chain protease. multiplex microsphere protease substrate cleavage, flow cytometry. inhibition, % at 10 µM. 360,000 compounds, 0.17% hits. AID 588499; note: plate controls were buffer without enzyme for full effect and enzyme alone for no effect
# * = called active by the depositor; u = inconclusive. Cut-off read from the data, not from the text of the source, unless noted: active = inhibition above about 30%; inconclusive = no clear call, values can overlap the other calls; inactive = below that.
SMILES,Bead autofluor,BoNT-F LC inh,Anthrax LF prot,BoNT-A LC inh2
CC(=O)Nc1cccc(C(=O)NN2C(=O)NC3(CCC(C)CC3)C2=O)c1 (stereo not given),3661,1,-7,0
N#CC/C(N)=N/Nc1nc2ccccc2nc1Cc1ccccc1,2387,-50,31*,2
Cc1cc(NC(=O)c2c(F)cccc2F)n(-c2nc3ccccc3[nH]2)n1,16824*,-5,-3,-3
COc1ccc(Br)c(C(=O)N(C)CC(=O)Nc2ccc(N3CCOCC3)cc2)c1,21018*,-105,-17,-64
O=C1N(Cc2cccc(Cl)c2)C[C@@H]2C[C@@H](c3cccc4cccnc34)N3CCC[C@@]123,24208*,1,-10,2
CCn1c(CSCc2ccccc2)n[nH]c1=S,4853,-4,-3,0
CCOC(=O)c1cc(-c2ccc(Cl)cc2)nc2c1c(C)nn2CCC#N,3036,-1,5,1
CC(C)(C)OC(=O)N1CCC[C@@H]1C(=O)N1CCC(C(=O)O)CC1,2294,3,0,0
CS(=O)(=O)c1ccc(Cl)c(NC(=O)CCN2C(=O)NC3(CCCC3)C2=O)c1,3229,-6,-8,0
O=C1CN(S(=O)(=O)c2ccccc2)CCN1,3640,-6,-4,0
CCN(c1ccccc1)S(=O)(=O)c1ccc(OC)c(OC)c1,11560,-6,-1,0
COC(=O)/C=C1\NCCSC1=O,17208*,-2,-3,-2
O=C(O)c1cc(N2C(=O)C3C4C=CC(C4)C3C2=O)ccc1NCc1cccnc1 (stereo not given),23049*,-1,-2,0
O=c1c2ccccc2sn1-c1nccs1,4744,20,-4,102*
O=C1CCC(=O)N1c1ccc(S(=O)(=O)Nc2ccc(Br)cc2)cc1,4265,-2,-2,0
CCOC(=O)C1=CCN(S(=O)(=O)c2ccc(C)cc2)[C@H]1c1ccccc1Cl,5680,-2,-3,-1
Cc1nn(-c2ccccc2)c2nc(C(Cl)(Cl)Cl)[nH]c(=O)c12,4377,-6,-2,0
O=C(Nc1ccccc1Cl)C1CCCN(S(=O)(=O)c2ccc(-n3cnnn3)cc2)C1 (stereo not given),3761,-19,17,-6
O=C(Nc1ccc(Br)cc1Cl)c1cnccn1,17512*,-7,-3,u
Cc1cc(OC(=O)CCNC(=O)OC(C)(C)C)c2c3c(c(=O)oc2c1)CCC3,22958*,0,-2,2
COCCOC(=O)C1=C(C)N=C2SCCC(=O)N2C1c1cccc(Br)c1 (stereo not given),17065*,-6,1,-3
CCOC(=O)N1CCN(c2cc(=O)n(-c3ccc(OCC)cc3)c(=O)[nH]2)CC1,22900*,1,0,1
OCC[C@H]1C[C@@H](O)[C@H](O)[C@]2(OCCc3ccccc32)O1,4030,5,3,0
COCCNC(=O)C1(C)CCCN(C(=O)c2ccc(C#N)cc2)C1 (stereo not given),3073,-8,-5,0
Cc1cc2ncn(C3CC(=O)N(Cc4ccccc4)C3=O)c2cc1C (stereo not given),8036,2,0,0
SMILES,Bead autofluor,BoNT-F LC inh,Anthrax LF prot,BoNT-A LC inh2
COc1ccccc1NC(=O)CSc1ncnc2c1oc1ccccc12,20328*,0,-2,1
COc1ccc(CNC(=O)c2sc(=S)n(-c3ccc(OC)cc3)c2N)cc1,19355*,1,-4,2
NC(=O)CCCc1nc(-c2ccccc2)no1,5425,u,-5,u
O=C(NCCc1ccccn1)c1n[nH]c(=O)c2ccccc12,22070*,-4,-1,-3
Cc1ccc(C(=O)Nc2nc3ccc(S(C)(=O)=O)cc3s2)s1,21772*,3,-1,2
O=C(c1cc2ccccc2o1)N1CCN(c2ccccn2)CC1,u,14,-8,2
Cc1cc(=O)oc2cc(OCC3CC(c4ccc(Cl)cc4)=NO3)ccc12 (stereo not given),22029*,0,-1,0
CCCc1cc(=O)[nH]c(SCc2ccc(Cl)cc2)n1,5803,-3,-8,0
CCc1ccc(NC(=O)CSc2nnc(-c3ccccn3)n2C)cc1,19708*,2,-3,1
O=C(CN1CCCCCC1)Nc1cccc(Br)c1,20288*,-1,0,-2
Cn1cnnc1SCC(=O)NNC(=O)c1ccc([N+](=O)[O-])cc1,4199,-8,0,0
O=C(CCSCCc1ccccn1)Nc1ccc(Br)cn1,23488*,0,0,1
COC(=O)[C@H](Cc1ccccc1)NC(=O)NCc1cccs1,19692*,14,2,10

# Assay outcomes deposited in PubChem BioAssay by NMMLSC.
